Measured values taken from the OligoGym collection.
Further: reference of the scale not given here.

These sequences were tested against ACOT6 (assay: pooled miR-30 sensor sort-seq; sequence = guide strand). Conditions: shRNA.
TTGATAAGTACAGTGGCTGTGA was tested, and the sensor-assay potency score (higher = more potent) was 0.402.
Work on TAATGTAGAGGAGCTACTGTGT yielded a sensor-assay potency score (higher = more potent) of 0.0472.
Work on TTACTTTTCCTAGATCATCGAC yielded a sensor-assay potency score (higher = more potent) of -0.0892.
TTTAGGAATAATCATATCCTTG showed a sensor-assay potency score (higher = more potent) of -0.802.
For TTAGGAATAATCATATCCTTGT, the sensor-assay potency score (higher = more potent) was 0.922.

The sequences below were run against ACRV1 in the same assay as above. Conditions: shRNA.
For TCGACAGCATATAATTTGCATC, the sensor-assay potency score (higher = more potent) was -1.21.
ATTCATATAAGCACATGTGTAG gave a sensor-assay potency score (higher = more potent) of -0.436.
Work on TGAAGTTTGATGATCTATGGAG yielded a sensor-assay potency score (higher = more potent) of 0.139.
TCTTCTTTAACATGCACTGCTG gave a sensor-assay potency score (higher = more potent) of -0.6.
In the case of TTTAACATGCACTGCTGGGAAT, the sensor-assay potency score (higher = more potent) is reported as -1.59.
For TTGCATCCTCGTTCCATGGGAG, the sensor-assay potency score (higher = more potent) was 0.0526.
In the case of TAGGCTGACTTGATGTTCCTCT, the sensor-assay potency score (higher = more potent) is reported as 0.616.
TCAAAGATCTTCTTTAACATGC showed a sensor-assay potency score (higher = more potent) of -0.277.
TTAGGCTGACTTGATGTTCCTC gave a sensor-assay potency score (higher = more potent) of -0.162.
For ATAATTTGCATCCTCGTTCCAT, the sensor-assay potency score (higher = more potent) was -0.172.
For TTGAACCATGAATTGGAGTTTT, the sensor-assay potency score (higher = more potent) was -1.17.
Sequence TAATATTGTGCCTGAAGGCTGT has a sensor-assay potency score (higher = more potent) of 0.0194.
With TCTTTAACATGCACTGCTGGGA the sensor-assay potency score (higher = more potent) was -0.397.
TAATTTGCATCCTCGTTCCATG was tested, and the sensor-assay potency score (higher = more potent) was -0.581.
In the case of TTCTTTAACATGCACTGCTGGG, the sensor-assay potency score (higher = more potent) is reported as -0.734.
TTCGACAGCATATAATTTGCAT showed a sensor-assay potency score (higher = more potent) of -0.0881.
Sequence TTTTCCACCTTCAAAGATCTTC has a sensor-assay potency score (higher = more potent) of -0.56.
ATCTTCTTTAACATGCACTGCT gave a sensor-assay potency score (higher = more potent) of -0.185.
TTTGCATCCTCGTTCCATGGGA gave a sensor-assay potency score (higher = more potent) of 0.226.
TTCAAAGATCTTCTTTAACATG showed a sensor-assay potency score (higher = more potent) of -1.23.

These sequences were tested against ACSL3 in the same assay as above. Conditions: shRNA.
For TTTCACAGCAAACTAATGGTGC, the sensor-assay potency score (higher = more potent) was -0.648.
In the case of TTATCTAAAGTATCACATCCAG, the sensor-assay potency score (higher = more potent) is reported as -0.397.
Sequence TTTAGCTTCATGGTAGATGGTT has a sensor-assay potency score (higher = more potent) of 0.468.
TATCTAAAGTATCACATCCAGG gave a sensor-assay potency score (higher = more potent) of -0.889.
TAATCTTTAAGCATCCATCGGG showed a sensor-assay potency score (higher = more potent) of 0.641.
TAAAGTATCACATCCAGGGTAT showed a sensor-assay potency score (higher = more potent) of 0.0296.
Sequence AATCTTTAAGCATCCATCGGGT has a sensor-assay potency score (higher = more potent) of -0.577.
Sequence TAATTCTAGAACATGGGCCAGA has a sensor-assay potency score (higher = more potent) of -0.696.
TTCTTTACTAGTAATGATGTTG showed a sensor-assay potency score (higher = more potent) of 0.0529.
TACAGAGCCACCTTTGTCCATT was tested, and the sensor-assay potency score (higher = more potent) was -0.892.
With TTTTGCTTCATTTTTGTAGTAC the sensor-assay potency score (higher = more potent) was 0.298.
TATTGTAGTCCCACACTTCGGA gave a sensor-assay potency score (higher = more potent) of 0.568.
Sequence TTTTTGAAGACTGATCTGCTAA has a sensor-assay potency score (higher = more potent) of 0.185.
TTTACTAGTAATGATGTTGGTC was tested, and the sensor-assay potency score (higher = more potent) was 0.628.
TTTTTCTTGTCTTGACTCGGAG was tested, and the sensor-assay potency score (higher = more potent) was -0.445.
